The full data set covers some 8,800 targets. This sample favours those with a hit. About 0.5% of all pairs of compound and target were hits. Values without a mark were called inactive.

Chain of UniProt P21580 (P21580 whole entry, looked up): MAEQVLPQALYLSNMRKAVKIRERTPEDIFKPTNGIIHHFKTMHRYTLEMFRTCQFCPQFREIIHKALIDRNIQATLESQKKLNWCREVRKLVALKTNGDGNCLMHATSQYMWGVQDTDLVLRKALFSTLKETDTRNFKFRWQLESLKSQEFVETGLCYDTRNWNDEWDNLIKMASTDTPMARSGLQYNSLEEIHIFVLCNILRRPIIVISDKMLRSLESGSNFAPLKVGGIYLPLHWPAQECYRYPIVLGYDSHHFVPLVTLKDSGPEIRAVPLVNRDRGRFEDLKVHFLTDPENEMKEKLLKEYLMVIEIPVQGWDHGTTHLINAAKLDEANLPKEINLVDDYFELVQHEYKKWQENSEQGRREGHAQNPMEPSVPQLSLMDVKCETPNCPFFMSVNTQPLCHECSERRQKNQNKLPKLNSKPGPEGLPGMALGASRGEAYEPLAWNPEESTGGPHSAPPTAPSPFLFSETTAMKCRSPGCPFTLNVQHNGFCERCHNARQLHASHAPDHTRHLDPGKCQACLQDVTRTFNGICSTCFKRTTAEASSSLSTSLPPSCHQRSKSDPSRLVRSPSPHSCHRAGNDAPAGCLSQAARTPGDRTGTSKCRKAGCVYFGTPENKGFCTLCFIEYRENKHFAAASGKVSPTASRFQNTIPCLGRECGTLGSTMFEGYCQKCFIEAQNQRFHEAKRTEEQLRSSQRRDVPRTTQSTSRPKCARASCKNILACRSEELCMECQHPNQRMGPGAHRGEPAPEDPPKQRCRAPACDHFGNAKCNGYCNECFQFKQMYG
Chain of UniProt P09493 (P09493 whole entry, looked up): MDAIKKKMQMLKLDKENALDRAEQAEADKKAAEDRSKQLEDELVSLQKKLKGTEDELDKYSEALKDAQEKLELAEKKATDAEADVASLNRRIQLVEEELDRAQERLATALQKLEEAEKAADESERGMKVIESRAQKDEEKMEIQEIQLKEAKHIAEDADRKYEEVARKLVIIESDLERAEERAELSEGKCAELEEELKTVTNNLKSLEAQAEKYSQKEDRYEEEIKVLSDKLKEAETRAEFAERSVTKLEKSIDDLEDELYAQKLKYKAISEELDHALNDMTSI
Chain of UniProt Q5U3C3 (Q5U3C3 whole entry, looked up): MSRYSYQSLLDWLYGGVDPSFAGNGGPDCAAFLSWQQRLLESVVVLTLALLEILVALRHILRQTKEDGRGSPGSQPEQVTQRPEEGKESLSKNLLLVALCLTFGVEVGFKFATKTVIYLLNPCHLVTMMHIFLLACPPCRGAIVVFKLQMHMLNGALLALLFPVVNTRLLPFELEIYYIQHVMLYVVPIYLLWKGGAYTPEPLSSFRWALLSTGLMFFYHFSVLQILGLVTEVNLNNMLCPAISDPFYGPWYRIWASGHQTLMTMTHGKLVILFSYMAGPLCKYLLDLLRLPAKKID
Chain of UniProt A6NHL2 (A6NHL2 whole entry, looked up): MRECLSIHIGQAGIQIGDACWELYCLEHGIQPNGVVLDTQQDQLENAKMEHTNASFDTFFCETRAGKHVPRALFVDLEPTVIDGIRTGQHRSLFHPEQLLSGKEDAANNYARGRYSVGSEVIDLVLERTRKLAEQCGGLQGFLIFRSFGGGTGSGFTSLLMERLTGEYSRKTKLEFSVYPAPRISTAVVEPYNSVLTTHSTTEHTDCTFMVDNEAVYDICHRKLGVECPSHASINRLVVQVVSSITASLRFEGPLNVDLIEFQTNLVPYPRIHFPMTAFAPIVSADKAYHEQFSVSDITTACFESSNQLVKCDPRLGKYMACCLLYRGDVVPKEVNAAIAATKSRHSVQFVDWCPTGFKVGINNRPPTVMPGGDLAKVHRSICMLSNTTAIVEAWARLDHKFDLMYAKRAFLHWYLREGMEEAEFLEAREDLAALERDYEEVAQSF
Chain of UniProt P10646 (P10646 whole entry, looked up): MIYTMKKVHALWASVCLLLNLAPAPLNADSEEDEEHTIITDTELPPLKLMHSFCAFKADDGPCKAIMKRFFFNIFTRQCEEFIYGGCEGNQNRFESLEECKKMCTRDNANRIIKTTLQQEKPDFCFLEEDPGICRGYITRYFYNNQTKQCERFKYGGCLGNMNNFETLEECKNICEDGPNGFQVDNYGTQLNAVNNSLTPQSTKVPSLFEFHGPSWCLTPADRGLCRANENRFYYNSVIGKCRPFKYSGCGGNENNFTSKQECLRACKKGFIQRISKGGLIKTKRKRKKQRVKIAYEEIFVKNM
Chain of UniProt P62328 (P62328 whole entry, looked up): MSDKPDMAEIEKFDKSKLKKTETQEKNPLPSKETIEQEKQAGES
Chain of UniProt Q04726 (Q04726 whole entry, looked up): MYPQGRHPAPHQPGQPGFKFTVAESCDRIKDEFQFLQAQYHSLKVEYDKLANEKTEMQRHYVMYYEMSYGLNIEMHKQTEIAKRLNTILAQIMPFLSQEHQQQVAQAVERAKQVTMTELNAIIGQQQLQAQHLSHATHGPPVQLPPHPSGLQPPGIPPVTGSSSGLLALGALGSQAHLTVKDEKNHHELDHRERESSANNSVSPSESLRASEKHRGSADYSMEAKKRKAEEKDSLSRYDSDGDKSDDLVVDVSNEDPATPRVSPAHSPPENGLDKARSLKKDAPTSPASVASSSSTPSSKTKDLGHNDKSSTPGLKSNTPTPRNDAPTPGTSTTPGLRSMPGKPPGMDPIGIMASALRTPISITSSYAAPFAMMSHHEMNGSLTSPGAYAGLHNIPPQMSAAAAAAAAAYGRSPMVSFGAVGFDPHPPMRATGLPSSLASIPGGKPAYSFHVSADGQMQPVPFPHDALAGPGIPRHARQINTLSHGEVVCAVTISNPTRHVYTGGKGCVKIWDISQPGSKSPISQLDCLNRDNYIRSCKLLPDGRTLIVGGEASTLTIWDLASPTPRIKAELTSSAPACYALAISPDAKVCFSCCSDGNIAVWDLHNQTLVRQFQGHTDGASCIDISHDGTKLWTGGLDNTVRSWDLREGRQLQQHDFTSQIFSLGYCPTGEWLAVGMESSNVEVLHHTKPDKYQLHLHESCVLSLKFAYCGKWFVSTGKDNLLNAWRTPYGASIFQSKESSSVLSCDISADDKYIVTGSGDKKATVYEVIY
Chain of UniProt Q8NDZ6 (Q8NDZ6 whole entry, looked up): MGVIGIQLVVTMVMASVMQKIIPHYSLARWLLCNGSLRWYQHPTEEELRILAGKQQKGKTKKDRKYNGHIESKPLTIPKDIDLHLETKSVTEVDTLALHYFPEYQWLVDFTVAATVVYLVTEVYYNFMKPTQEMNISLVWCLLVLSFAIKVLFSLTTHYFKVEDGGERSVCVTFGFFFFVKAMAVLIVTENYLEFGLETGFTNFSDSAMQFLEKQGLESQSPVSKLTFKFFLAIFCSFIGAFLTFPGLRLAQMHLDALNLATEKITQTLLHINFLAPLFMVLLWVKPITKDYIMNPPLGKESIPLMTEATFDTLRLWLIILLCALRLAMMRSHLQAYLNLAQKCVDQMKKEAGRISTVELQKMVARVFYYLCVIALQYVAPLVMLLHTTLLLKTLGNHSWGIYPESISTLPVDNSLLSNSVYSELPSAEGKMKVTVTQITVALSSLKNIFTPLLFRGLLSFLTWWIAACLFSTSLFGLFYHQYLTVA
Chain of UniProt Q9NRX6 (Q9NRX6 whole entry, looked up): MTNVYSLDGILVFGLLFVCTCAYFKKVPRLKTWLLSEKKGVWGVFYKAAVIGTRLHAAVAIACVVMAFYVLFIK
Chain of UniProt Q14CS0 (Q14CS0 whole entry, looked up): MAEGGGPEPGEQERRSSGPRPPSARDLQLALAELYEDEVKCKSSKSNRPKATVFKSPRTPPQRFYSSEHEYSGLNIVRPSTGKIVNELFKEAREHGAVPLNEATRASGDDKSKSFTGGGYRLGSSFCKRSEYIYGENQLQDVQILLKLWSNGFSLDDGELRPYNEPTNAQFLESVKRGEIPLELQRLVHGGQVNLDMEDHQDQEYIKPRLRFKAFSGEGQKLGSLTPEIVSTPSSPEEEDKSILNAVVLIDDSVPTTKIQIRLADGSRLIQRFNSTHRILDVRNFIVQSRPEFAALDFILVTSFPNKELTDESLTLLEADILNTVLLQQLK
Chain of UniProt P04350 (P04350 whole entry, looked up): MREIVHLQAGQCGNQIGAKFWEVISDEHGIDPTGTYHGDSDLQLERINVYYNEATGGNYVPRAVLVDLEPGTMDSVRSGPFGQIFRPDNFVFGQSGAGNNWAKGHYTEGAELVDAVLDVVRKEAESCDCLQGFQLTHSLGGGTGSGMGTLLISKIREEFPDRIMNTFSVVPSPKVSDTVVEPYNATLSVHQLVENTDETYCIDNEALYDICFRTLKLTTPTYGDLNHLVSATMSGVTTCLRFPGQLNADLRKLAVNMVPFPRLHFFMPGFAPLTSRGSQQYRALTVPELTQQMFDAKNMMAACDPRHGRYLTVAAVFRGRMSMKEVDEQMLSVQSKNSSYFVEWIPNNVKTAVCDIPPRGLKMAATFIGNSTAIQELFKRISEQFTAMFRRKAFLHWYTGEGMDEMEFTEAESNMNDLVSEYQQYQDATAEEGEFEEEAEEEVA
Chain of UniProt Q01664 (Q01664 whole entry, looked up): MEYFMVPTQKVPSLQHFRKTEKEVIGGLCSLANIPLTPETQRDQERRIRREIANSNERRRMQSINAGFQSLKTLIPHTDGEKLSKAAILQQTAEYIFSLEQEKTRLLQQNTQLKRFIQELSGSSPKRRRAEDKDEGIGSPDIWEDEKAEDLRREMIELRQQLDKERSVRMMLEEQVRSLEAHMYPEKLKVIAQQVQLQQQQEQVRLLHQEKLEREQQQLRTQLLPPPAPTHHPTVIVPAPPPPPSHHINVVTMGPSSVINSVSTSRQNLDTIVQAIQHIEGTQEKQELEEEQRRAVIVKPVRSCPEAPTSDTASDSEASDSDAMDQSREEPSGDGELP
Chain of UniProt Q96LJ8 (Q96LJ8 whole entry, looked up): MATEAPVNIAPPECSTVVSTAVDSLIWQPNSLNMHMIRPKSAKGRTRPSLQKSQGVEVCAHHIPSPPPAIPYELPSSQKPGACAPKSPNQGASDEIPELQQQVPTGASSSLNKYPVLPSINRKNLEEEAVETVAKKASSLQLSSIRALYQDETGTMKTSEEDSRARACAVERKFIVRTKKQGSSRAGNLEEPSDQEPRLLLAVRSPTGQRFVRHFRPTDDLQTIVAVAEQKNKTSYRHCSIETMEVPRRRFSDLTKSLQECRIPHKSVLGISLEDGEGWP

Compound in the first assay: COc1cc2ncnc(Nc3ccc(F)c(Cl)c3)c2cc1OCCCN1CCOCC1 [gefitinib]
The experiment in a line: log2 fold change, soluble protein after heating vs DMSO (PISA); higher = thermal stabilisation; K562 lysate, 10 uM; active = over 0.2 and 3.5 SD of the protein, either way, in both replicates (recomputed). Summed up:
(§1)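 K562 pellets were dounce-homogenised in PBS pH 7.4 with 1 mM MgCl2, and the crude extract at 1 mg/mL protein was treated with 10 μM compound for 30 min. Aliquots were heated for 3 min across 48°C-58°C, pooled, and brought to 0.5% NP-40 at 4°C; soluble protein was the supernatant after 21,000xg for 90 min. Soluble protein was quantified by TMTpro 16plex LC-MS/MS with channel sums equalised, and reported as log2 fold change in thermal stability against DMSO controls, with values from duplicates.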
UBIAD1 (UniProt Q9Y5Z9): the log2 fold change is -0.048.

In the case of TMEM161B (UniProt Q8NDZ6), the log2 fold change was -0.008.

Turning to TK1 (UniProt K7ERV3), the log2 fold change was 0.214.

As to U2AF1L5 (UniProt P0DN76), the log2 fold change is -0.061.

With TUBB4A (UniProt P04350), the log2 fold change was 0.101.

As for TUBGCP5 (UniProt Q96RT8), the log2 fold change is -0.007.

For the target UBXN2B (UniProt Q14CS0), the log2 fold change is 0.008.

In the case of TNFAIP3 (UniProt P21580), the log2 fold change was -0.028.

For TUBB6 (UniProt K7ES63), the log2 fold change was 0.165.

With TFAP4 (UniProt Q01664), the log2 fold change is -0.096.

As for TMEM164 (UniProt Q5U3C3), the log2 fold change was -0.063.

For TXNIP (UniProt Q9H3M7), the log2 fold change is -0.004.

For TMSB4X (UniProt P62328), the log2 fold change was -0.001.

TNKS (UniProt O95271): the log2 fold change was -0.069.

For the target TJP1 (UniProt G3V1L9), the log2 fold change is -0.215.

On to TPD52L2 isoform 3 (UniProt O43399), for which the log2 fold change is -0.244.

In the case of TSPAN3 (UniProt O60637), the log2 fold change is 0.049.

Consider TMEM167B (UniProt Q9NRX6), for which the log2 fold change was 0.032.

As for TFPI (UniProt P10646), the log2 fold change was 0.061.

TPM1 isoform 4 (UniProt P09493): the log2 fold change is 0.008.

On to UBL5 (UniProt Q9BZL1), for which the log2 fold change is -0.141.

Regarding TUBAL3 (UniProt A6NHL2), the log2 fold change is -0.057.

On to TUBB4A (UniProt M0QYM7), for which the log2 fold change was -0.076.

On to TLE3 isoform 5 (UniProt Q04726), for which the log2 fold change was 0.009.

Compound in another assay: CS(=O)(=O)CCNCc1ccc(-c2ccc3ncnc(Nc4ccc(OCc5cccc(F)c5)c(Cl)c4)c3c2)o1 [lapatinib]
Described as above. Summed up:
as §1
For TMEM132A isoform 2 (UniProt Q24JP5), the log2 fold change was -0.172.

On to UBIAD1 (UniProt Q9Y5Z9), for which the log2 fold change was 0.031.

TMEM161B (UniProt Q8NDZ6): the log2 fold change is -0.057.

For the target U2AF1L5 (UniProt P0DN76), the log2 fold change is 0.091.

Regarding TUBB4A (UniProt P04350), the log2 fold change was -0.095.

Regarding TUBGCP5 (UniProt Q96RT8), the log2 fold change is 0.11.

As for UBXN10 (UniProt Q96LJ8), the log2 fold change is -0.041.

With UBXN2B (UniProt Q14CS0), the log2 fold change is -0.226.

UCHL5 (UniProt Q5LJA9): the log2 fold change is 0.027.

Take TNFAIP3 (UniProt P21580): the log2 fold change was -0.032.

For TUBB6 (UniProt K7ES63), the log2 fold change was -0.1.

On to TFAP4 (UniProt Q01664), for which the log2 fold change was -0.05.

With TMEM164 (UniProt Q5U3C3), the log2 fold change is -0.166.

For the target TPM3 isoform 3 (UniProt P06753), the log2 fold change is -0.009.

As for TMSB4X (UniProt P62328), the log2 fold change was 0.12.

For TNKS (UniProt O95271), the log2 fold change is -0.085.

In the case of TSPAN3 (UniProt O60637), the log2 fold change is -0.013.

Turning to TMEM167B (UniProt Q9NRX6), the log2 fold change was -0.045.

With TFPI (UniProt P10646), the log2 fold change was -0.035.

Regarding TPM1 isoform 4 (UniProt P09493), the log2 fold change is 0.032.

On to TBC1D20 isoform 3 (UniProt Q96BZ9), for which the log2 fold change is -0.019.

In the case of TUBAL3 (UniProt A6NHL2), the log2 fold change is -0.07.

As for TUBB4A (UniProt M0QYM7), the log2 fold change was -0.009.

Take TMEM177 (UniProt Q53S58): the log2 fold change is 0.018.

As to TLE3 isoform 5 (UniProt Q04726), the log2 fold change was 0.011.

Compound in a further assay: CS(=O)(=O)N1CCN(Cc2cc3nc(-c4cccc5[nH]ncc45)nc(N4CCOCC4)c3s2)CC1 [pictilisib]
The assay is described as above. The essentials: as §1
Take TMEM161B (UniProt Q8NDZ6): the log2 fold change is -0.05.

Take TK1 (UniProt K7ERV3): the log2 fold change is -0.144.

Regarding TUBB4A (UniProt P04350), the log2 fold change is -0.055.

Turning to TM2D3 (UniProt Q9BRN9), the log2 fold change was 0.069.

Consider TUBGCP5 (UniProt Q96RT8), for which the log2 fold change is 0.037.

In the case of UBXN10 (UniProt Q96LJ8), the log2 fold change was 0.006.

Consider UBXN2B (UniProt Q14CS0), for which the log2 fold change is -0.036.

As for UCHL5 (UniProt Q5LJA9), the log2 fold change was 0.001.

Turning to TNFAIP3 (UniProt P21580), the log2 fold change is 0.052.

With TUBB6 (UniProt K7ES63), the log2 fold change was 0.021.

Take TRPM4 (UniProt Q8TD43): the log2 fold change was -0.085.

Take TFAP4 (UniProt Q01664): the log2 fold change was 0.022.

On to TMEM164 (UniProt Q5U3C3), for which the log2 fold change is 0.186.

TTLL12 (UniProt V9GY16): the log2 fold change is 0.058.

With TXNIP (UniProt Q9H3M7), the log2 fold change is 0.029.

Take TMSB4X (UniProt P62328): the log2 fold change is -0.553.

Take TJP1 (UniProt G3V1L9): the log2 fold change was 0.157.

For the target TPD52L2 isoform 3 (UniProt O43399), the log2 fold change was -0.112.

Regarding TMEM167B (UniProt Q9NRX6), the log2 fold change is -0.034.

As to TFPI (UniProt P10646), the log2 fold change is 0.009.

TPM1 isoform 4 (UniProt P09493): the log2 fold change was -0.051.

For the target TBC1D20 isoform 3 (UniProt Q96BZ9), the log2 fold change is -0.12.

As for UBL5 (UniProt Q9BZL1), the log2 fold change is -0.036.

Turning to TUBAL3 (UniProt A6NHL2), the log2 fold change is -0.034.

Turning to TUBB4A (UniProt M0QYM7), the log2 fold change is -0.067.

As to TMEM177 (UniProt Q53S58), the log2 fold change is 0.002.

With TLE3 isoform 5 (UniProt Q04726), the log2 fold change is 0.127.

Values taken from the supplement of paper PMC10849652.
